High-throughput results from PubChem.
Rows were chosen to be rich in hits. Some 21% of all compounds tested hit in one or more screens of this group.
DT40 TDP1 no CPT = qHTS for Inhibitors of human tyrosyl-DNA phosphodiesterase 1 (TDP1): qHTS in cells in absence of CPT; DT40 Tdp1-/- hTDP1 cells, no CPT, ATP luminescence, 48 h; Potency, µM (highest dose often 46.2 µM), for the others: at the highest dose activity change, negative = growth inhibition, hits mostly inhibitors; 420,000 tested, 15% active; AID 686978, 2013; note: potency is the fitted concentration of half-maximal effect; % is set by controls: 0 for no effect and ±100 for the full control effect; nearly all actives have a fitted effect of over 55% in size
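Seeded 400 DT40-hTDP1 cells/well (vehicle DMSO, no 20 nM CPT); pinned compounds; ≥48 hr at 37 °C; CellTiter-Glo luminescence as viability measure.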
D3 antag = antagonists of human D3 dopamine receptor; P35462; D3R cells, DiscoveRx beta-arrestin luminescence, antagonist mode; hits give low values; max response, negative = inhibition, %; 360,000 tested, 2.5% active; in the data active = max response below about -50%; inconclusive = no clear call, values can overlap the other calls; note: % is set by controls: 0 for no effect and ±100 for the full control effect
Target sequence (P35462 whole entry, looked up): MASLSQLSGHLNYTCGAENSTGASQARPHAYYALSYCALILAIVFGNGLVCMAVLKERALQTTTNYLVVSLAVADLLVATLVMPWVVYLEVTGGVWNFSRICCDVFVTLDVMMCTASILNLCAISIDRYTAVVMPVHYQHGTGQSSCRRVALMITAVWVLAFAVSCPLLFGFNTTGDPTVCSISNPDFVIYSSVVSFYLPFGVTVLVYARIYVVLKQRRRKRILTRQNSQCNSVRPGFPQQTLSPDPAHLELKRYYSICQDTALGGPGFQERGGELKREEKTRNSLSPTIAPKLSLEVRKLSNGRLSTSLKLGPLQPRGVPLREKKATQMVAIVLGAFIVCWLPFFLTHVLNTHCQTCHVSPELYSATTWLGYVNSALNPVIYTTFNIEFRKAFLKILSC
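Cells plated overnight at 1500 cells/well, then exposed to library compounds with dopamine controls for 90 minutes at 37 degrees C. DiscoveRx reagent added for 30–60 minutes at room temperature; luminescence read, quantitative HTS format.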
DRD3 agonist = agonists of human D3 dopamine receptor; P35462; D3R DiscoveRx beta-arrestin cells, luminescence, 90 min; AID 652048; max activation, %; 410,000 tested, 0.58% active; in the data active = max activation above about 30%; note: 0% is about no effect
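Agonist-mode cell screen: cells plated at 1500/well and incubated overnight at 37 °C, then exposed to library compounds for 90 min at 37 °C. Detection reagent was added for 30–60 min at room temperature, and luminescence was read.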
DT40 TDP1 CPT = DT40-hTDP1 cell growth loss with CPT. chicken DT40 Tdp1-/-;hTDP1 cells + 20 nM CPT, ATP luminescence, 48 h. Potency, µM (highest dose often 46.2 µM), for inactives: top-dose activity change, negative = growth inhibition, most hits filed as inhibitors. 420,000 tested, 12% active. AID 686979; note: potency is the fitted concentration of half-maximal effect; % is set by controls: 0 for no effect and ±100 for the full control effect; nearly all actives have a fitted effect of over 55% in size
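Chicken DT40 Tdp1-/- cells stably complemented with human TDP1 were seeded at 400 cells/well in medium containing 20 nM camptothecin, exposed to pin-transferred compounds, and grown at 37 °C for at least 48 hr. Viability was read as ATP luminescence.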
ClpP mod = qHTS Assay for Activators of ClpP. purified B. subtilis ClpP, FRET peptide cleavage, 20 min. 340,000 tested, 1.9% active. Potency, µM (series often up to 57.5 µM), without a hit: at the highest dose activity change, negative = active. ATP-dependent Clp protease proteolytic subunit (Bacillus subtilis (strain 168)), P80244; active = well fitted falling curve with a large enough effect; inconclusive = small, poorly fitted or top-dose-only effect; inactive = no such curve, though single readings can be large or run the other way; note: potency is the fitted concentration of half-maximal effect; the source files actives as falling curves though it sought activators and does not explain the sign; nearly all actives have a fitted effect of over 65% in size
Target sequence (P80244 whole entry, looked up): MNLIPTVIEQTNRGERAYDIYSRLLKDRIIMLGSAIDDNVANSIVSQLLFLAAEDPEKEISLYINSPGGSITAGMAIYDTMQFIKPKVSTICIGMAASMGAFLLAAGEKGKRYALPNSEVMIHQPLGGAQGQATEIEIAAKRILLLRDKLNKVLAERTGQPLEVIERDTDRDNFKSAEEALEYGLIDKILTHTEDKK
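Buffer: 100 mM Tris/HCl pH8, 100 mM KCl, 0.05% low protease BSA, 2.5% glycerol, 0.01% Tween-20. ClpP 10 microg/mL final; 20 min RT; delta FRET normalized to ADEP and DMSO controls.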
IL-1B inflam inh = inhibitors of inflammasome signaling (IL-1 beta secretion); 360,000 tested, 4.7% active; AID 743279; THP-1 LPS/ATP IL-1B secretion, AlphaLISA, 16 h; hits give low values; activity change, % at 57.5 µM; in the data active = activity change below about -50%; inconclusive = mostly about -30% to -49%; note: % is set by controls: 0 for no effect and ±100 for the full control effect
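THP-1 cells pretreated 1 hr with compounds (up to 57.5 uM final), then stimulated with LPS (250 ng/mL final) plus ATP (1.25 mM final); secreted IL-1B measured by AlphaLISA after 16 hr, decreased signal indicating inhibition.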
* marks the source's active call; other numbers are inactive results. Unless noted, calls come from the whole dose curve; as a rule, active = well fitted inhibition curve with a large enough effect; inconclusive = small, poorly fitted or top-dose-only effect; inactive = flat fitted curve, though single readings scatter.

For O=C(NC(=S)Nc1ccc(CN2CCOCC2)cc1)c1cc2ccccc2o1 the results were DT40 TDP1 no CPT -9%, D3 antag 35, DRD3 agonist 2, DT40 TDP1 CPT inconclusive, ClpP mod 0% and IL-1B inflam inh -6.
Screening CC1(c2ccccc2)CC(C)(C)N2C(=O)C3(C(C#N)=C(N)Oc4cc(O)ccc43)c3cccc1c32 (centres undefined) returned DT40 TDP1 no CPT inconclusive, D3 antag -4, DRD3 agonist -5, DT40 TDP1 CPT inconclusive, ClpP mod -3% and IL-1B inflam inh -51*.
For Cc1ccc2nc(NC(=O)c3ccco3)sc2c1 the results were DT40 TDP1 no CPT 8.2µM*, D3 antag -7, DRD3 agonist -10, DT40 TDP1 CPT inconclusive, ClpP mod -4% and IL-1B inflam inh 11.
For COc1cccc(CN(C)CC(=O)Nc2cc3oc4ccccc4c3cc2OC)c1 the results were DT40 TDP1 no CPT 21µM*, D3 antag 54, DRD3 agonist 22, DT40 TDP1 CPT 23µM*, ClpP mod inconclusive and IL-1B inflam inh 11.
CCc1ccccc1NC(=O)C1CCCN(S(=O)(=O)c2cccc3nsnc23)C1 (centres undefined) was read as DT40 TDP1 no CPT inconclusive, DRD3 agonist 2, DT40 TDP1 CPT inconclusive and ClpP mod 1%.
`COc1ccc(CC2(CO)CCN(Cc3cnn(-c4ccccc4OC)c3)CC2)cc1` gave DT40 TDP1 no CPT 10µM*, D3 antag -89*, DRD3 agonist -19, DT40 TDP1 CPT inconclusive, ClpP mod 2% and IL-1B inflam inh -9.
`Cc1ccc(N2CC(C(=O)Nc3c4c(nn3C(C)(C)C)CS(=O)(=O)C4)CC2=O)cc1C` (centres undefined) gave DT40 TDP1 no CPT -16%, D3 antag -14, DRD3 agonist -21, DT40 TDP1 CPT -19%, ClpP mod -1% and IL-1B inflam inh 0.
`CC(C)(C)NC(=O)CN(CCN1CCOCC1)C(=O)CNS(=O)(=O)c1ccc(Cl)cc1` gave DT40 TDP1 no CPT -1%, D3 antag 0, DRD3 agonist 7, DT40 TDP1 CPT -4% and IL-1B inflam inh -3.
Cc1ccc(NC2CCCN(C(=O)c3ccc(F)cc3)C2)cc1C (centres undefined) was read as DT40 TDP1 no CPT inconclusive, D3 antag -13, DRD3 agonist -7, DT40 TDP1 CPT inconclusive, ClpP mod -3% and IL-1B inflam inh 32.
CSc1cc(-c2ccncc2)nc(-c2ccc(Cl)cc2)c1 was read as DT40 TDP1 no CPT -29%, D3 antag 18, DRD3 agonist 10, DT40 TDP1 CPT 1%, ClpP mod 1% and IL-1B inflam inh -17.
N#Cc1ccccc1S(=O)(=O)N1CCN(c2nc(-c3cccnc3)nc3ccccc23)CC1 was read as DT40 TDP1 no CPT inconclusive, D3 antag 2, DRD3 agonist -4, DT40 TDP1 CPT inconclusive, ClpP mod -8% and IL-1B inflam inh -6.
Cc1cc(C)cc(C(=O)NCC(=O)OCC(=O)NCC(F)(F)F)c1 was read as DT40 TDP1 no CPT 2%, D3 antag 8, DRD3 agonist -2, DT40 TDP1 CPT 3% and IL-1B inflam inh -5.
Screening CCCCSc1nnc2c(n1)OC(c1ccc(C)s1)Nc1ccccc1-2 (centres undefined) returned DT40 TDP1 no CPT 12µM*, DRD3 agonist -10, DT40 TDP1 CPT 18µM* and ClpP mod -3%.
`Cc1cccc(-c2nnc3n2N=C(c2ccc(Br)cc2)CS3)c1` gave DT40 TDP1 no CPT -42%, D3 antag 4, DRD3 agonist 1, DT40 TDP1 CPT -49%, ClpP mod 0% and IL-1B inflam inh 13.
O=C(O)CC/C(=N\Nc1ccc(Cl)cc1)c1cccs1 was read as DT40 TDP1 no CPT -14%, D3 antag -10, DRD3 agonist 4, DT40 TDP1 CPT -10% and IL-1B inflam inh 7.
For Cn1c(=O)cc2c3c(c(N4CCCCC4)ccc31)C(=O)c1ccccc1-2 the results were DT40 TDP1 no CPT 10µM*, D3 antag 8, DRD3 agonist 7, DT40 TDP1 CPT inconclusive, ClpP mod -2% and IL-1B inflam inh -13.
`CN1/C(=C\C(=O)c2cccs2)Sc2ccccc21` gave DT40 TDP1 no CPT 10µM*, D3 antag 1, DRD3 agonist -5, DT40 TDP1 CPT inconclusive, ClpP mod -3% and IL-1B inflam inh -14.
Screening CN(C)c1ccnc(-c2cccc(NS(C)(=O)=O)c2)n1 returned DT40 TDP1 no CPT 0% and DT40 TDP1 CPT -2%.
`CCn1nc(C)c2c(-c3ccccc3)cc(=O)n(C(C)C(=O)NCCC(C)C)c21` (centres undefined) gave DT40 TDP1 no CPT inconclusive, DRD3 agonist -13, DT40 TDP1 CPT 18µM* and ClpP mod 4%.
CCOC(=O)N1CCc2c(sc(NC(=O)CCS(=O)(=O)c3ccccc3)c2C(N)=O)C1 was read as DT40 TDP1 no CPT inconclusive, D3 antag -8, DRD3 agonist -11, DT40 TDP1 CPT inconclusive, ClpP mod -8% and IL-1B inflam inh -10.
Cc1ccc(F)c(CNC(=O)C2(C)CCCN2C(=O)C(C)C)c1F (centres undefined) was read as DT40 TDP1 no CPT -17%, D3 antag 12, DRD3 agonist 1, DT40 TDP1 CPT -29%, ClpP mod 0% and IL-1B inflam inh 23.
For O=C1C=CC(=O)N1c1ccc(OC(F)F)cc1 the results were DT40 TDP1 no CPT 0.65µM*, D3 antag -55*, DRD3 agonist -20, DT40 TDP1 CPT 0.41µM*, ClpP mod -7% and IL-1B inflam inh -91*.
For CCOc1ccc(NC(=O)CC2C(=O)N(c3ccccc3)C(=O)N2C2CCCC2)cc1 (centres undefined) the results were DT40 TDP1 no CPT -11%, DRD3 agonist -15, DT40 TDP1 CPT inconclusive and ClpP mod 2%.
CC(=O)Nc1ccc(NC(=O)N(c2ccccc2)c2ccccc2)cc1 was read as DT40 TDP1 no CPT 0%, D3 antag -6, DRD3 agonist 0, DT40 TDP1 CPT 17%, ClpP mod 3% and IL-1B inflam inh -8.
COc1ccc(/C=C/c2nnc(NC(=O)COc3ccc(C)cc3)s2)cc1 was read as DT40 TDP1 no CPT -13%, D3 antag -19, DRD3 agonist 1, DT40 TDP1 CPT -31%, ClpP mod 16µM* and IL-1B inflam inh -3.
Screening OCCNc1nc(NCCC2=CCCCC2)nc(N2CCOCC2)n1 returned DT40 TDP1 no CPT 21µM*, D3 antag -5, DRD3 agonist 1, DT40 TDP1 CPT 21µM*, ClpP mod -2% and IL-1B inflam inh -5.
